# Screening data deposited in PubChem BioAssay by National Center for Advancing Translational Sciences (NCATS).
# D3 antag: qHTS of D3 Dopamine Receptor Antagonist: qHTS. 360,000 compounds, 2.5% hits. D3R cells, DiscoveRx beta-arrestin luminescence, antagonist mode; stronger effect = lower value. D(3) dopamine receptor (Homo sapiens), P35462. max response, negative = inhibition, %; in the data active means max response below about -50%; inconclusive means no clear call, values can overlap the other calls; further: on the % scale 0 is the no-effect control and ±100 the full control effect
# Target sequence (P35462 whole entry, looked up): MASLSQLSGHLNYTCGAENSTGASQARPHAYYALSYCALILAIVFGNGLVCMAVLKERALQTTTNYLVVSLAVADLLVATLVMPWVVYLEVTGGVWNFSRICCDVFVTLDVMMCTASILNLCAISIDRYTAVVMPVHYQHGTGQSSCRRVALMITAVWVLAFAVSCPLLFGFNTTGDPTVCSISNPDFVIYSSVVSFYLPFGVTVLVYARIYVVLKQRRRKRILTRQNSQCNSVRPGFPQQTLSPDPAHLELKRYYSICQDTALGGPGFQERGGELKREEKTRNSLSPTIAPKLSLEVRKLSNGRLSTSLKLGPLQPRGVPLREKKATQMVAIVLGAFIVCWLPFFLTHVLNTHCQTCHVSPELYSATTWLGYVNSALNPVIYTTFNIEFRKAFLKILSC
#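 Cells expressing the human receptor were seeded at 1500 cells/well, incubated overnight at 37 degrees C in 5% CO2, then exposed to library compounds with dopamine controls for 90 minutes at 37 degrees C before luminescent detection.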
# S2 tox: Viability Counterscreen for Primary qHTS for Inhibitors of ATXN expression; S2 cells (HEK-293 line with an ATXN2-luciferase reporter) viability, CellTiter-Fluor protease fluorescence, 24 h; Potency, µM (highest dose often 56.7 µM), usual class: cytotoxic; 400,000 compounds, 0.49% hits; AID 651635, 2014; further: potency means the concentration at half of the fitted maximal effect; nearly all actives have a fitted effect of over 40% in size
# IL-1B inflam inh: qHTS for Inhibitors of Inflammasome Signaling: IL-1-beta AlphaLISA Primary Screen; 360,000 compounds, 4.7% hits; THP-1 LPS/ATP IL-1B secretion, AlphaLISA, 16 h; stronger effect = lower value; activity change, % at 57.5 µM; in the data active means activity change below about -50%; inconclusive means mostly about -30% to -49%; further: on the % scale 0 is the no-effect control and ±100 the full control effect
#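 THP-1 cells pretreated 1 hr with compounds (up to 57.5 uM final), then stimulated with LPS (250 ng/mL final) plus ATP (1.25 mM final); secreted IL-1B measured by AlphaLISA after 16 hr, decreased signal indicating inhibition.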
# DRD3 agonist: qHTS of D3 Dopamine Receptor Agonist: qHTS | D3R DiscoveRx beta-arrestin cells, luminescence, 90 min | D(3) dopamine receptor (Homo sapiens), P35462 | 410,000 compounds, 0.58% hits | AID 652048, 2013 | max activation, %; in the data active means max activation above about 30%; further: 0% is about no effect
#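 Agonist-mode cell screen: cells plated at 1500/well and incubated overnight at 37 °C, then exposed to library compounds for 90 min at 37 °C. Detection reagent was added for 30–60 min at room temperature, and luminescence was read.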
# ATXN2 expr inh: Primary qHTS for Inhibitors of ATXN expression; HEK-293 ATXN2-luciferase reporter, luminescence, 24 h; Potency, µM (highest dose often 57 µM), for inactives: at the top dose activity change, negative = inhibition, usual class: inhibitors; 360,000 compounds, 0.72% hits; AID 1745845, 2022; further: potency means the concentration at half of the fitted maximal effect; on the % scale 0 is the no-effect control and ±100 the full control effect; nearly all actives have a fitted effect of over 55% in size
#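 ATXN2-luciferase reporter cells (luciferase flanked by upstream and downstream ATXN2 gene portions) were treated 24 h at 37 °C with compounds at up to 57 uM. SteadyGlo luminescence gave expression; GF-AFC fluorescence gave viability.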
# Integrin act MD: qHTS for Activators of Integrin-Mediated Alleviation for Muscular Dystrophy; 350,000 compounds, 0.064% hits; Potency, µM (highest dose often 38.3 µM), for inactives: top-dose activation, actives largely listed as activators; alpha7betagal myoblasts, beta-gal FDG fluorescence, 48 h;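 further: potency means the concentration at half of the fitted maximal effect; 100% = response of the positive control SU9516; nearly all actives have a fitted effect of over 60% in size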
#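 Alpha7betagal+/- myoblasts (passage 13) were plated 16-24 hr, then exposed to compounds (1:260 dilution of DMSO stock) for 48 hours at 37C. After MPER lysis, β-galactosidase reporter activity was read as FDG fluorescence (ex 480/em 540) after 30 minutes.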
# The depositor's hits bear a star; i = inactive; ? = inconclusive; . = no result given. In the library only some 7% were active in any assay of this set; here they are far more common. Unless noted, the call rests on the fitted dose curve; in most records, active means well fitted curve in the direction sought with a large enough effect; inconclusive means small, poorly fitted or top-dose-only effect, or another doubt; inactive means no such curve, though single readings can be large; an effect the other way counts as inactive or inconclusive.
SMILES,D3 antag,S2 tox,IL-1B inflam inh,DRD3 agonist,ATXN2 expr inh,Integrin act MD
CCc1ccc(OCC(=O)NC(NC(=S)Nc2ccccc2C)C(Cl)(Cl)Cl)cc1 (centres undefined),-57*,?,-15,-20,?,-30%
c1ccc2c(CCNc3ccc(Nc4ccncc4)cc3)c[nH]c2c1,.,.,.,.,15µM*,.
Cn1cc(C(=O)N/N=C/c2ccc3c(c2)OCO3)c2ccccc21,23,?,-15,-6,1%,13%
Cc1cccc(C)c1NC(=O)NC1(C(=O)N2CCN3CCCC3C2)CCCCC1 (centres undefined),4,i,-3,5,8%,0%
CCOc1ccc(-c2nnc(N3CCCCC3)c3ccccc23)cc1,-4,28µM*,?,0,?,-38%
CCOc1ccc(CN(C)c2nc(-c3cccnc3)nc3ccccc23)cc1OC,9,?,-93*,1,19µM*,-25%
COc1ccccc1N(C(=O)c1snc(C(N)=O)c1N)C(C(=O)NCc1ccccc1)c1ccc(C)o1 (centres undefined),11,i,-73*,5,-3%,10%
COc1ccc(OC)c(CNC(=O)CCC(=O)N2Cc3ccccc3Oc3ncccc32)c1,-7,i,4,1,6%,4%
CC1CCCCC12NC(=O)N(CC(=O)OCc1cccc(F)c1)C2=O (centres undefined),6,.,4,-4,.,10µM*
CCc1ccc2oc(-c3ccc(OC)cc3)cc(=Nc3cccc(C(=O)O)c3)c2c1,-11,.,-66*,1,89%,-10%
CC(C)(C)NC(=O)C(c1ccc(-c2ccccc2)cc1)N(C[C@H]1CC[C@@H]([C@@H]2CC[C@H](CO)O2)O1)C(=O)c1cccc(Cl)c1 (some centres undefined),22,.,-65*,9,?,-21%
Cc1c(NC(=O)CSc2nnc(-c3cccc(Cl)c3)o2)c(=O)n(-c2ccccc2)n1C,-72*,i,-7,-6,3%,5%
CC(O)CNCCCOc1cccc(Oc2ccccc2)c1 (centres undefined),?,?,-56*,-6,-27%,-50%
CCc1ccccc1OC[C@@H](O)CN[C@H]1CCCc2ccccc21,-53*,?,?,-59,?,.
Nc1ccccc1SC(CC(=O)c1ccccc1)c1ccccc1 (centres undefined),-29,?,-12,-6,.,-11%
CCn1cc(C(=O)NCCCN2CCCC(C)C2)c(=O)c2cc(S(=O)(=O)N3CCOCC3)ccc21 (centres undefined),14,i,12,6,9%,-11%
N#CCCn1cc(C(=O)O)c(-c2cc3ccccc3o2)n1,-4,i,8,5,21%,-7%
NC1=C(Cl)C(=O)c2ccc(S(N)(=O)=O)cc2C1=O,?,3.5µM*,-98*,-7,3.5µM*,-60%
Cc1ccc(NC(=O)C(Cc2ccccc2)NC(=O)OCc2ccccc2)cc1C (centres undefined),4,i,14,3,-4%,27%
Nc1ncnc2c1ncn2C1O[C@H](CO)[C@@H](O)[C@@H]1O (some centres undefined),-19,i,16,-15,-8%,.
O=C(NCc1ccncc1)c1ccc(Oc2ccccc2)cc1,12,i,-66*,3,-18%,-37%
O=C(CSc1nnc(CCc2ccccc2)n1-c1ccc(Cl)cc1)c1ccccc1,1,i,-64*,-4,-3%,19%
N#Cc1cccc(Nc2c3c(nc4ccccc24)CCC3)c1,12,i,-59*,5,-21%,22%
COc1ccc2ccc(OC)c(/C=N/NC(=O)c3cc4ccccc4o3)c2c1,-87*,i,-4,-8,.,0%
CCOC(=O)CN(C(=O)Cn1nnc2ccccc21)C(C(=O)NCCOC)c1ccccc1C (centres undefined),1,i,14,-2,2%,19%
COc1ccc(-c2noc(-c3ccc(N4CCN(c5ccc(OC)cc5)CC4)c([N+](=O)[O-])c3)n2)cc1,.,i,.,7,3%,.
